Bioassay records: PubChem BioAssay, National Center for Advancing Translational Sciences (NCATS)
KB-3-1 tox = qHTS assay for MDR1-selective chemotherapeutics: Primary screen using the parental adenocarcinoma cell KB-3-1 | KB-3-1 viability, CellTiter-Glo ATP luminescence, 72 h | Potency, µM (series often up to 46.1 µM), actives largely listed as cytotoxic | actives 1.4% (n = 400,000); further: on the % scale 0 is the no-effect control and ±100 the full control effect; nearly all actives have a fitted effect of over 60% in size
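72 h, 37 °C compound treatment of KB-3-1 parental cells; CellTiter-Glo added, 10 min, luminescence read. Data corrected against DMSO-only plates and normalized before curve fitting.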
HT1080 IDH1KD tx = qHTS for induction of synthetic lethality in tumor cells producing 2HG: qHTS for the HT-1080-IDH1KD cell line. HT-1080 IDH1 knockdown viability, ATP luminescence, 48 h. Potency, µM (titrated, usually from 46.1 µM), for the others: at the highest dose activity, negative = toxicity, actives largely listed as cytotoxic. actives 2% (n = 360,000);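 further: 0% = DMSO wells and -100% = cell-free medium wells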
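% activity derives from luminescence (CellTiter-Glo), normalised to DMSO and no-cell wells. HT-1080-IDH1KD cells, 750/well, had 48 h compound exposure at 37 °C.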
TGFb inhibitor = qHTS for Inhibitors of TGF-b; Potency, µM (titrated, usually from 46.1 µM), inactives show top-dose activity, negative = inhibition, hits mostly inhibitors; actives 1.2% (n = 410,000); HepG2 CAGA-GFP TGF-b/SMAD3 reporter, GFP fluorescence, 18 h; TGF-beta stimulated, 500 pg/mL final; AID 588855, 2011; further: on the % scale 0 is the no-effect control and ±100 the full control effect; nearly all actives have a fitted effect of over 65% in size
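Inhibition was scored as loss of TGF-beta-induced (500 pg/mL final, 18 hours, 37 degrees C) GFP in HEPG2 cells carrying a CAGA-GFP reporter, in DMEM with 1% FBS. Well GFP was summed per cell; Activity was normalised to unstimulated and stimulated DMSO wells, then concentration-response fitting.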
KB-V1 MDR tox = qHTS assay for MDR1-selective chemotherapeutics: Primary screen using the drug-selected MDR subline cells KB-V1; KB-V1 MDR cells viability, CellTiter-Glo, 72 h; Potency, µM (titrated, usually from 46.1 µM), hits mostly cytotoxic; actives 3.4% (n = 400,000); further: on the % scale 0 is the no-effect control and ±100 the full control effect; nearly all actives have a fitted effect of over 60% in size
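Readout: CellTiter-Glo luminescence, 10 min after addition. Cells: KB-V1 MDR subline, 72 h at 37 degrees C with compound. Analysis: corrected, normalized data fitted to concentration-effect curves.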
HT1080NT lethal = qHTS for induction of synthetic lethality in tumor cells producing 2HG: qHTS for the HT-1080-NT fibrosarcoma cell line; HT-1080-NT fibrosarcoma viability, CellTiter-Glo ATP luminescence, 48 h; Potency, µM (doses to about 46.1 µM), for inactives: top-dose activity, negative = less viability, hits mostly cytotoxic; actives 1.6% (n = 360,000);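 further: NT is the 2HG producing partner of a matched IDH1 knockdown line; 0% = DMSO-treated cells and -100% = media-only wells without cells; nearly all actives have a fitted effect of over 55% in size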
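Viability by CellTiter-Glo luminescence after 48 h compound exposure at 37C of HT-1080-NT cells (750/well, RPMI, 5% FBS). % activity scaled between DMSO wells and medium-only wells, then curve-fitted and categorized by curve class.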
HepG2 tox-1 = qHTS for Inhibitors of TGF-b: Cytotox Counterscreen; HepG2 CAGA-GFP viability, ATP luminescence, 18 h; Potency, µM (doses to about 46.1 µM), inactives show at the highest dose activity change, negative = cytotoxicity, usual class: cytotoxic; actives 0.76% (n = 410,000)
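HepG2 CAGA-GFP cells (1000/well, DMEM with 1% FBS) received compound, then TGF-beta at 500 pg/mL final, and were incubated 18 hours at 37 degrees C. Viability was read by CellTiter-Glo luminescence. Media-only wells were set as complete cell-killing and DMSO as no toxicity.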
TGFb CAGA inh = qHTS for Inhibitors of TGF-b: Confirmation of Cherry Picks. shares compounds with TGFb inhibitor. HepG2 CAGA-GFP TGF-b reporter, GFP fluorescence, 18 h; cells stimulated with TGF-beta, 500 pg/mL. Potency, µM (titrated, usually from 46.1 µM), for inactives: at the top dose activity, negative = inhibition, usual class: inhibitors. actives 63% (n = 1,600). AID 720534, 2013; further: on the % scale 0 is the no-effect control and ±100 the full control effect; nearly all actives have a fitted effect of over 65% in size
HepG2 tox-2 = qHTS for Inhibitors of TGF-b: Cytotox Counterscreen for Cherry Picks | AID 720535, 2013 | Potency, µM (highest dose often 46.1 µM), without a hit: at the highest dose activity, negative = cytotoxicity, most hits filed as inhibitors | actives 27% (n = 1,600) | HepG2 CAGA-GFP viability, ATP luminescence, 18 h; cells stimulated with TGF-beta, 500 pg/mL | shares compounds with TGFb inhibitor; further: on the % scale 0 is the no-effect control and ±100 the full control effect; nearly all actives have a fitted effect of over 70% in size
TGFb CCL64 inh = qHTS for Inhibitors of TGF-b: CCL64 Cells Orthogonal Assay for Cherry Picks | shares compounds with TGFb inhibitor | CCL64 CAGA-GFP reporter, TGF-b stimulated, GFP fluorescence, 18 h | Potency, µM (doses to about 46.1 µM), for the others: at the top dose activity, negative = inhibition, hits mostly inhibitors | actives 41% (n = 1,600) | AID 720536, 2013; further: nearly all actives have a fitted effect of over 65% in size
TGFb COP inh = qHTS for Inhibitors of TGF-b: Hit Validation in HepG2 Cells using COP promoter | shares compounds with TGFb inhibitor | HepG2 COP-GFP TGF-b reporter, GFP fluorescence, 18 h; cells stimulated by added recombinant TGF-beta | Potency, µM (doses to about 46.1 µM), without a hit: top-dose activity, negative = inhibition, actives largely listed as inhibitors | actives 3% (n = 1,600) | AID 720537, 2013; further: nearly all actives have a fitted effect of over 70% in size
The depositor's hits bear a star; i = inactive; ? = inconclusive; nt = no result given; ! = not confirmed by another sample. Compounds with a hit are over-represented: about 6.6% of the library has one in this group of screens. The call rests on the fitted dose curve; in most records, active means well fitted curve in the direction sought with a large enough effect; inconclusive means small, poorly fitted or top-dose-only effect, or another doubt; inactive means no such curve, though single readings can be large; an effect the other way counts as inactive or inconclusive. Potency means the concentration at half of the fitted maximal effect.

SMILES	KB-3-1 tox	HT1080 IDH1KD tx	TGFb inhibitor	KB-V1 MDR tox	HT1080NT lethal	HepG2 tox-1	TGFb CAGA inh	HepG2 tox-2	TGFb CCL64 inh	TGFb COP inh
Cc1ccc(SC[C@H](C)CN2CC[C@H](C(C)(C)C)CCC2=O)cc1	?	-14%	10µM*	?	-2%	11µM*!	?	?	21µM*	27%
O=C(Nc1ccc(N2CCN(C(=O)c3ccc(Cl)cc3)CC2)cc1)c1ccc([N+](=O)[O-])o1	i	2.6µM*	7.1µM*	i	10µM*	13µM*	6.5µM*	16µM*	?	?
CCC(=O)Nc1ccc(CC)cc1-c1nc2ccccc2n(CC(=O)Nc2ccccc2C)c1=O	i	nt	61%	i	nt	0%	nt	nt	nt	nt
Cc1ccc2nc(-c3ccccn3)c(Nc3ccccc3C)n2c1	?	13µM*	3.2µM*	0.73µM*	13µM*	-23%	8.2µM*	?	?	33%
N#C/C(=N\Nc1ccc(Cl)c(Cl)c1)C(=O)C1CC1	16µM*	2.9µM*	7.1µM*	?	?	-29%	2.3µM*	6.5µM*	6.5µM*	64%
O=C(Nc1cccc2cccnc12)c1csc([C@@H]2O[C@H](CO)[C@H](O)[C@H](O)[C@H]2O)n1	i	4%	18%	i	21%	-7%	nt	nt	nt	nt
COc1ccc(C(NC(=O)C2CCN(CCOc3ccc(Cl)cc3Cl)CC2)c2cccs2)cc1 (stereo not drawn)	?	?	4.5µM*	?	-23%	5µM*	?	?	?	?
COc1cc2c(cc1OC)C(C)N(C(=O)c1cc3c(C)cc(C)cc3[nH]1)CC2 (stereo not drawn)	?	6.5µM*	11µM*	?	?	-29%	16µM*	15µM*	?	51%
CC(C)OCCCNC(=O)CN1C(=O)c2cccnc2Sc2ccccc21	i	nt	-25%	i	nt	-14%	nt	nt	nt	nt
COc1cc(NC(=O)c2cc3ccccc3cc2O)c(OC)cc1Cl	?	?	4.5µM*	?	?	-58%	7.3µM*	6.5µM*	5.8µM*	33%
Cc1nnc(SCC(=O)N/N=C/c2cn(-c3ccccc3)nc2-c2ccccc2)n1-c1ccccc1	i	?	7.1µM*	?	?	0%	?	-23%	?	8%
O=c1c(Br)c(Br)cnn1-c1ccccc1	?	4.1µM*	10µM*	?	2.9µM*	13µM*	4.6µM*	8.2µM*	4.6µM*	?
COc1ccc(NC(=O)Cc2csc(COc3cccc(C)c3)n2)cc1OC	?	nt	0%	?	nt	-25%	nt	nt	nt	nt
CCN(C(=O)COC(=O)c1ccc(-n2c(C)ccc2C)cc1)c1c(N)n(Cc2ccccc2)c(=O)[nH]c1=O	i	-9%	2%	i	0%	-12%	nt	nt	nt	nt
O=C(Nc1cccc(NC(=O)c2ccccc2Cl)c1)c1ccc([N+](=O)[O-])o1	?	9.2µM*	3.5µM*	?	?	-89%	1.3µM*	6.5µM*	8.2µM*	?
O=S(=O)(Nc1cc(Sc2ncn[nH]2)c(O)c2ccccc12)c1ccccc1	i	4.6µM*	2.5µM*	i	2.3µM*	3.5µM*	7.3µM*	?	5.8µM*	?
Cc1ccnc(Nc2nc(-c3ccccc3)cs2)c1	?	?	10µM*	i	-19%	-71%	-26%	-4%	0%	6%
CC(C)N(Cc1nc(-c2ccccc2)no1)C(=O)CCCN1C(=O)c2ccccc2C1=O	i	9%	2%	i	3%	-33%	nt	nt	nt	nt
CCN1C(=O)c2ccccc2Sc2ccc(NC(=O)Nc3cccc([N+](=O)[O-])c3C)cc21	i	nt	?	i	nt	6%	nt	nt	nt	nt
Cc1ccc(C(=O)Nc2ccc(Cl)cn2)cc1S(=O)(=O)N1CCOCC1	i	-2%	0%	?	-8%	-4%	nt	nt	nt	nt
CCC(C)NS(=O)(=O)c1ccc(NC(=O)C(Sc2ccccc2)c2ccccc2)cc1 (stereo not drawn)	?	?	13µM*	16µM*	-28%	-25%	?	?	?	53%
